HT1080 IDH1KD tx: toxicity to HT-1080 IDH1 knockdown cells (counter line); 360,000 compounds, 2% hits; HT-1080 IDH1 knockdown viability, ATP luminescence, 48 h; Potency, µM (highest dose often 46.1 µM), for inactives: at the top dose activity, negative = toxicity, hits mostly cytotoxic; AID 686971;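 also: potency is read from the fitted curve at half-maximal effect; 0% = DMSO wells and -100% = cell-free medium wells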
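Using the IDH1-knockdown HT-1080 line run in the same batch and compound series as the NT line, viability after 48 h at 37 °C was determined by CellTiter-Glo luminescence and expressed as % activity.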
HT1080NT lethal: kills 2HG-producing HT-1080-NT fibrosarcoma cells; 360,000 compounds, 1.6% hits; AID 686970; HT-1080-NT fibrosarcoma viability, CellTiter-Glo ATP luminescence, 48 h; Potency, µM (series often up to 46.1 µM), inactives show top-dose activity, negative = less viability, hits mostly cytotoxic;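 also: NT is the 2HG producing partner of a matched IDH1 knockdown line; potency is read from the fitted curve at half-maximal effect; 0% = DMSO-treated cells and -100% = media-only wells without cells; nearly all actives have a fitted effect of over 55% in size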
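Read-out is CellTiter-Glo luminescence after 10 minutes at room temperature, following 48 hours' compound treatment of HT-1080-NT cells (750 cells/well, RPMI, 5% FBS, 37 degrees C).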
DT40 TDP1 CPT: DT40-hTDP1 cell growth loss with CPT. chicken DT40 Tdp1-/-;hTDP1 cells + 20 nM CPT, ATP luminescence, 48 h. Potency, µM (top dose mostly 46.2 µM), without a hit: top-dose activity change, negative = growth inhibition, most hits filed as inhibitors. 420,000 compounds, 12% hits. AID 686979; also: potency is read from the fitted curve at half-maximal effect; nearly all actives have a fitted effect of over 55% in size
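Chicken DT40 Tdp1-/- cells complemented with human TDP1, 400 cells/well, exposed to compounds plus 20 nM camptothecin for at least 48 h at 37 C; viability read as ATP content by CellTiter-Glo luminescence.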
IL1B secr inh: inflammasome signaling inhibition, IL-1 beta readout; THP-1 LPS/ATP IL-1B secretion, AlphaLISA, 16 h; stronger effect = lower value; activity change, % at 57.5 µM; 360,000 compounds, 4.7% hits; in the data active = activity change below about -50%; inconclusive = mostly about -30% to -49%
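THP-1 cells pretreated 1 hr with compounds (up to 57.5 uM final), then stimulated with LPS (250 ng/mL final) plus ATP (1.25 mM final); secreted IL-1B measured by AlphaLISA after 16 hr, decreased signal indicating inhibition.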
ALOX12 inh: blocks human arachidonate 12S-lipoxygenase; P18054; purified 12hLO, xylenol orange hydroperoxide absorbance; Potency, µM (titrated, usually from 108 µM), inactives show at the highest dose activity change, negative = inhibition, actives largely listed as inhibitors; 580,000 compounds, 1.1% hits; AID 1671190; also: potency is read from the fitted curve at half-maximal effect
Target sequence (P18054 whole entry, looked up): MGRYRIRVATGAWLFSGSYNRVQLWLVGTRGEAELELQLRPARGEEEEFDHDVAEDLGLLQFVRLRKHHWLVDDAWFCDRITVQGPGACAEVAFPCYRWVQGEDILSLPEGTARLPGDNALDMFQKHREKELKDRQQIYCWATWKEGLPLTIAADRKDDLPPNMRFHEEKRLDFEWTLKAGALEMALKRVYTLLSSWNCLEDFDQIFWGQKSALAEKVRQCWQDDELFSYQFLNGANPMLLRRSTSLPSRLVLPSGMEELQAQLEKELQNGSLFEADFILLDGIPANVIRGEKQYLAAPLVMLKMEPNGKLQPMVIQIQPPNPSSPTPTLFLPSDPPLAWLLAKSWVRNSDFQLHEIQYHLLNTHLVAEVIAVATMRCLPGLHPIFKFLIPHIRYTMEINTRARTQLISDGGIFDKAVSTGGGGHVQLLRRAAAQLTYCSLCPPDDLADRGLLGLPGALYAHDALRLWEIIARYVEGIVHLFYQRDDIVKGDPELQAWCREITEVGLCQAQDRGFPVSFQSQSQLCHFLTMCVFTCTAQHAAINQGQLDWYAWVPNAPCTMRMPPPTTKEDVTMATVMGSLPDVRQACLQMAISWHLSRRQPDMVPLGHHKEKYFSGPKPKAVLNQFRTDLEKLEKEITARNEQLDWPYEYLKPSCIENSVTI
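Hydroperoxide product was detected by ferrous iron/xylenol orange as the 573 to 405 nm absorbance ratio. Arachidonic acid at 40 uM (final) was turned over for 30 min at room temperature by 150 nM human 12hLO, pH 7.0 Hepes buffer, after 15 min compound preincubation.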
DT40 TDP1 no CPT: qHTS for Inhibitors of human tyrosyl-DNA phosphodiesterase 1 (TDP1): qHTS in cells in absence of CPT; Potency, µM (highest dose often 46.2 µM), inactives show at the top dose activity change, negative = growth inhibition, most hits filed as inhibitors; DT40 Tdp1-/- hTDP1 cells, no CPT, ATP luminescence, 48 h; 420,000 compounds, 15% hits; AID 686978, 2013; also: potency is read from the fitted curve at half-maximal effect; nearly all actives have a fitted effect of over 55% in size
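Stably hTDP1-transfected Tdp1-null chicken DT40 cells were treated with library compounds minus camptothecin and grown for at least 48 hr at 37 °C, after which cellular ATP was quantified by luminescence.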
* marks the source's active call; other numbers are inactive results; ? = inconclusive; / = not tested or not shown; [ ] = dose if it differs, or a comment. This excerpt belongs to a sample that is enriched for hits. Unless noted, calls follow the shape of the dose curve; as a rule, active = well fitted curve in the direction sought with a large enough effect; inconclusive = small, poorly fitted or top-dose-only effect, or another doubt; inactive = no such curve, though single readings can be large; an effect the other way counts as inactive or inconclusive. Unless noted, % is scaled to controls: 0 for no effect and ±100 for the full control effect.

SMILES | HT1080 IDH1KD tx | HT1080NT lethal | DT40 TDP1 CPT | IL1B secr inh | ALOX12 inh | DT40 TDP1 no CPT
Cc1ccc(SCCC(=O)Nc2ccc(OCc3ccccc3)cc2)cc1 | -3.7% | -3.9% | -18.9% | -15.4 | 3.5% | -21.5%
Cc1ccc(-c2onc(C)c2C)cc1S(=O)(=O)N1CCC(C)CC1 | / | / | 20.6µM* | / | -15.4% | ?
O=C(Cc1ccccc1)N/N=C/c1cc(Br)cc(Cl)c1O | ? | ? | 3.66µM* | ? | ? | 2.31µM*
Cn1cnnc1-c1ccc(NS(=O)(=O)c2ccc3c(c2)CCC3)cc1 | / | / | / | / | 28.2µM* | /
CCCCOC(=O)c1c(C)oc2ccc(NS(=O)(=O)c3ccc4c5c(cccc35)C(=O)N4)cc12 | -1.2% | -18.4% | ? | -28.2 | ? | 18.4µM*
Cc1cc(Br)c2c(c1)[C@](O)(c1cn(C)c3ccccc13)C(=O)N2C | ? | ? | 16.4µM* | -9.5 | 1.9% | 23.1µM*
CCOC(=O)c1c(C)[nH]c(C(=O)N/N=C/c2cccc(OC)c2)c1C | ? | ? | ? | 32.6 | 11.6% | 14.6µM*
CC(=O)c1ccc(N2CCN(C(=O)CCC(=O)c3cccs3)CC2)cc1 | -3.7% | 6.6% | -18.6% | -1.1 | -1.7% | -29.7%
CCN1CCN(c2ccc(S(=O)(=O)N3CCOCC3)cc2NC(=O)/C=C/c2ccc(OC)cc2OC)CC1 | -11.1% | 1.9% | 25.9µM* | -20.8 | ? | ?
COc1ccccc1NS(=O)(=O)c1cccc(C(=O)N/N=C/c2cn(-c3ccccc3)nc2-c2ccccc2)c1 | -11.2% | ? | ? | -4.0 | 29.3% | ?
COc1ccc(CCNC(=O)C(C(=O)c2ccccc2)n2cc(Cl)ccc2=O)cc1OC (stereo not drawn) | 8.2% | 8.8% | -12.1% | 8.8 | -7.9% | -20.8%
COc1ccc(S(=O)(=O)N2CCCCC2)cc1NC(=O)c1ccc(C)cc1 | 8.1% | 0.9% | 6.1% | -1.1 | 347.3% | 13.5%
Cc1nc2ccc(NS(=O)(=O)c3ccc(C)c(C)c3)cc2s1 | ? | -17.8% | 14.6µM* | 0.6 | -28.2% | 10.3µM*
Cn1c(/C(C#N)=C/c2ccc(-c3ccc(S(N)(=O)=O)cc3)o2)nc2ccccc21 | -13.2% | -1.1% | 13µM* | 122.9 | -6.5% | 14.6µM*
c1cn(-c2ccc3ncsc3c2)c(-c2cc3n(n2)CCCNC3)n1 | / | / | / | / | 70.3% | /
O=C(N[C@@H](Cn1cc(Cl)c(=O)[nH]c1=O)C(=O)O)c1cccc(F)c1 | / | / | / | / | 47.0%[176 µM] | /
CN(Cc1cnn(C)c1)C(=O)C1CCC(=O)N(Cc2cccc(C(F)(F)F)c2)C1 (stereo not drawn) | 5.9% | 1.5% | 3.1% | 4.3 | -12.4% | -9.9%
O=C(N/N=C\c1cc(Br)c(Br)o1)c1cncc(Br)c1 | -8.7% | -26.4% | ? | 9.6 | 3.7% | ?
CCn1cc(C(=O)N2CCc3ccccc32)c(=O)c2cc(S(=O)(=O)N3CC(C)CC(C)C3)ccc21 (stereo not drawn) | 15.2% | -3.2% | 14.6µM* | -8.6 | -10.2% | ?
CCC1CCc2sc(C(=O)NCc3ccccn3)cc2C1 (stereo not drawn) | ? | -24.8% | 14.6µM* | -11.1 | 9.5% | 10.3µM*
CCCN(CCC)c1nc(N)c(C#N)c(CC#N)c1C#N | -12.8% | -11.0% | 14.6µM* | 25.4 | / | 23.1µM*
Cc1ccc(C)c(CN2C(=O)c3ccccc3Sc3ccc(C(=O)NCc4cccs4)cc32)c1 | / | / | -29.6% | / | -34.3% | ?
Cn1cnnc1SCC(=O)Nc1ccc2nc(SCc3cccc4ccccc34)sc2c1 | -22.7% | -18.7% | 23.1µM* | -16.5 | 127.4% | ?
CCOCCOC(=O)c1[nH]c2c(c1C)C(=O)CC(c1ccccc1)C2 (stereo not drawn) | 0.259µM* | 0.146µM* | 1.46µM* | 65.3 | -3.1% | 0.92µM*
Cc1ccc2nc(/C(C#N)=C\c3ccccc3OCc3ccccc3Cl)[nH]c2c1 | / | / | / | / | -1.6% | /
O=C(Nc1ccc(Br)cc1)c1cc(-c2ccc3c(c2)OCO3)on1 | 10.3% | ? | 2.3% | 0.0 | 18.7% | 0.6%
COC(=O)[C@@]12C[C@@H](CC(=O)N3CCSCC3)C(=O)N(Cc3ccc4c(c3)OCO4)C1=CCC(C)(C)C2 | -19.4% | -24.7% | ? | -22.5 | -1.0% | 14.6µM*

Screens as filed in PubChem.
